Results as given in PubChem BioAssay (EPA / NIEHS).
Some compounds were tested as several samples or in several runs, with calls that do not always agree. Activity calls are given as the source filed them. The calls were made as follows: active = hit-call score of the fitted dose curve at least 0.9, where 1 is the maximum; inactive = score below 0.9.

Columns and labels:
[1] = ATG_ERE_CIS: Attagene CIS-FACTORIAL HepG2 Assay for Estrogen Response Element (ERE) (AID 2282940); conditions: HepG2 ERE cis-reporter, Attagene RNA transcript; actives raise or lower the signal
Procedure, shortened: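 Readout: reporter mRNA induction by RT-PCR, FAM-labelled primer extension, HpaI digestion and capillary electrophoresis, 24 h after dosing transfected HepG2 cells. Endogenous transcription factors act on cis-element-regulated reporters. Gain or loss fitted against DMSO.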

[2] = ATG_Ets_CIS: Attagene CIS-FACTORIAL HepG2 Assay for human Erythroblast Transformation Specific (ETS) (AID 2282941); conditions: HepG2 ETS cis-reporter transcription, actives raise or lower the signal
Procedure, shortened: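 After transient cis-reporter transfection, HepG2 cells receive test chemical for 24 h. Reporter mRNA levels, measured by RT-PCR and capillary electrophoresis fluorescence, are analysed bidirectionally relative to the DMSO baseline.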

[3] = molecular target: Hepatocyte nuclear factor 3-beta (Homo sapiens) (UniProt Q9Y261); experiment: ATG_FoxA2_CIS: Attagene CIS-FACTORIAL HepG2 Assay for human Forkhead box A2 (FOXA2) (AID 2282942); conditions: HepG2 cis-reporter transcription factor activity, 24 h; actives raise or lower the signal
Sequence of Hepatocyte nuclear factor 3-beta (Homo sapiens) (Q9Y261 whole entry, looked up): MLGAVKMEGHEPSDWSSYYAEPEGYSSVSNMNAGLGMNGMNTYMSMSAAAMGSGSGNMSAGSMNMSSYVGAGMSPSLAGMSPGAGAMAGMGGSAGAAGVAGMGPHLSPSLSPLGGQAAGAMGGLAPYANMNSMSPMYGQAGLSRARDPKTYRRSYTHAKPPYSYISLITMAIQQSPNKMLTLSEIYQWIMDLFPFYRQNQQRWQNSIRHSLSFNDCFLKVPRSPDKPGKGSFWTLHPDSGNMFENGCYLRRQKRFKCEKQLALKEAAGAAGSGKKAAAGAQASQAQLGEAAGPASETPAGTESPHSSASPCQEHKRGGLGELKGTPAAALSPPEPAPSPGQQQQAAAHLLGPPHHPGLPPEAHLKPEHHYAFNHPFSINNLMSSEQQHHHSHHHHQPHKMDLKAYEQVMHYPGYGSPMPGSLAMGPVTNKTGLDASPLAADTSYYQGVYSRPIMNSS
Procedure, shortened: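 Transient MRTU transfection of HepG2 liver cells; 24 h treatment; total RNA → oligo(dT) RT → PCR → FAM primer extension → HpaI cut → CE. Bidirectional fit vs DMSO.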

[4] = ATG_FoxO_CIS: Attagene CIS-FACTORIAL HepG2 Assay for human Forkhead box O (FoxO) (AID 2282943); conditions: HepG2 Attagene cis-reporter, FoxO element, mRNA; actives raise or lower the signal
Procedure, shortened: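 Human hepatoma HepG2 cells carry transiently introduced reporter transcription units controlled by cis promoter elements. Chemical treatment lasted 24 h, and mRNA signal was compared with DMSO.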

[5] = ATG_GATA_CIS: Attagene CIS-FACTORIAL HepG2 Assay for human GATA Binding Protein (AID 2282944); conditions: HepG2 GATA cis-element reporter, Attagene multiplex mRNA; actives raise or lower the signal
Procedure, shortened: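 Read-out: fluorescent reporter mRNA fragments resolved by capillary electrophoresis after RT-PCR. Human liver HepG2 cells carried transiently transfected cis-regulated reporter constructs; chemicals incubated 24 h; gain or loss of signal fitted relative to DMSO.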

[6] = ATG_GLI_CIS: Attagene CIS-FACTORIAL HepG2 Assay for human Zinc Finger Protein GLI1 (AID 2282945); conditions: HepG2, Attagene cis-factorial reporter mRNA, GLI element; actives raise or lower the signal
Procedure, shortened: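 Bidirectional curve fits relative to DMSO, using reporter mRNA levels from RT-PCR plus capillary electrophoresis. Cells were HepG2 transiently carrying cis-regulated reporter constructs, harvested 24 h after dosing.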

[7] = ATG_ISRE_CIS: Attagene CIS-FACTORIAL HepG2 Assay for human Interferon Regulatory Factor 1 (IRF1) binding to an Interferon-Stimulated Response Element (ISRE) (AID 2282948); conditions: HepG2 ISRE cis-reporter (Attagene), mRNA transcription readout; actives raise or lower the signal
Procedure, shortened: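 Quantitation relies on labelled RT-PCR fragments separated by capillary electrophoresis. Human HepG2 cells bearing cis-promoter reporter constructs were treated 24 h; DMSO served as baseline for bidirectional fitting.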

[8] = ATG_M_32_CIS: Attagene CIS-FACTORIAL HepG2 Assay for M32 Transcription Factor (Internal Marker) (AID 2282949); conditions: HepG2 Attagene cis-factorial M32 reporter, mRNA; actives raise or lower the signal;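 also: background control marker of the multiplexed CIS panel rather than a real target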
Procedure, shortened: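 Fluorescent capillary electrophoresis peaks of HpaI-digested, FAM-labelled RT-PCR reporter products give the signal. Source: transiently transfected human liver HepG2 cells, 24 h after chemical dosing; bidirectional fitting against DMSO.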

[9] = molecular target: Hypoxia-inducible factor 1-alpha (Homo sapiens) (UniProt Q16665); experiment: ATG_HIF1a_CIS: Attagene CIS-FACTORIAL HepG2 Assay for human Hypoxia Inducible Factor 1 (HIF1A) (AID 2282951); conditions: HepG2 Attagene cis-factorial HIF1a reporter transcription; actives raise or lower the signal
Sequence of Hypoxia-inducible factor 1-alpha (Homo sapiens) (Q16665 whole entry, looked up, the tested form may be a part): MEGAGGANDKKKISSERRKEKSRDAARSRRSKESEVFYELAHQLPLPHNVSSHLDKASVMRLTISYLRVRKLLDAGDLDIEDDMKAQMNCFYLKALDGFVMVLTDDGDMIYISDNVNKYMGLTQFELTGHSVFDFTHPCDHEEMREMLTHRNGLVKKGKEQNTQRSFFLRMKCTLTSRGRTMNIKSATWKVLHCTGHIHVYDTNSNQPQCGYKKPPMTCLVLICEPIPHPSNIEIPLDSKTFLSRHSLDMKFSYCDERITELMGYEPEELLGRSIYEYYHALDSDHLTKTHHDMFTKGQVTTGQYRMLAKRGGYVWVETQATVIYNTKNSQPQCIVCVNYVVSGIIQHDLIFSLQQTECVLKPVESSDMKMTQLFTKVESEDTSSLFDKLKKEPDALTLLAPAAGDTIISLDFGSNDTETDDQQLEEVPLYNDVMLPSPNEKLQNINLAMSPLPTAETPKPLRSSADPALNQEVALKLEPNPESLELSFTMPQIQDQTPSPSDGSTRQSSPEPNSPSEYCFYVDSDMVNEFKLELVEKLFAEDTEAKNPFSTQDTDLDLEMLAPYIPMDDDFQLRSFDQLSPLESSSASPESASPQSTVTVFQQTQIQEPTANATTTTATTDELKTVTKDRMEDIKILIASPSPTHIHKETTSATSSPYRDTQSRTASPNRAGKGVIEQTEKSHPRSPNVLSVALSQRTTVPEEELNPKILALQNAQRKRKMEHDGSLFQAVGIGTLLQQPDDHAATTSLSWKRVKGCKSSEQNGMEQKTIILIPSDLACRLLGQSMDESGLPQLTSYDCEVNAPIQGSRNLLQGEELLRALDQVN
Procedure, shortened: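 Transient MRTU transfection of human HepG2 liver cells, 24 h compound treatment, then total RNA isolation, oligo(dT) reverse transcription, PCR amplification, fluorescent labelling and capillary electrophoresis of reporter fragments. Gain or loss relative to DMSO.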

[10] = molecular target: Hepatocyte nuclear factor 6 (Homo sapiens) (UniProt Q9UBC0); experiment: ATG_HNF6_CIS: Attagene CIS-FACTORIAL HepG2 Assay for human Hepatocyte Nuclear Factor 6 (HNF6) (AID 2282952); conditions: HepG2 Attagene cis-factorial HNF6 reporter transcription; actives raise or lower the signal
Sequence of Hepatocyte nuclear factor 6 (Homo sapiens) (Q9UBC0 whole entry, looked up): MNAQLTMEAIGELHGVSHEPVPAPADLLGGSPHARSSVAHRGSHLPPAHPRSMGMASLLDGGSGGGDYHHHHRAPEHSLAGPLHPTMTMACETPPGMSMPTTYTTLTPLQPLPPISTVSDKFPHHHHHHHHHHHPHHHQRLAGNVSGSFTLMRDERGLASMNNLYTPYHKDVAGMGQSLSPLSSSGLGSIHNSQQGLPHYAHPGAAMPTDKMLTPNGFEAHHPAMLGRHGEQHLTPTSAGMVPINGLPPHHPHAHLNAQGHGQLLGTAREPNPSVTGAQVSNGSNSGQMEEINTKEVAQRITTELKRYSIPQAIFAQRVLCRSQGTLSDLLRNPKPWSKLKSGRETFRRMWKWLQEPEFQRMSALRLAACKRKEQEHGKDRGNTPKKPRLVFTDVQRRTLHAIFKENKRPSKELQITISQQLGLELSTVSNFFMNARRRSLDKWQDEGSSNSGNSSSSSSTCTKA
Procedure, shortened: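 Cells are HepG2 carrying transiently transfected cis-promoter reporter units. Treatment lasts 24 h, after which reporter transcripts are reverse-transcribed, amplified, FAM-labelled and sized by capillary electrophoresis. DMSO serves as baseline.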

[11] = molecular target: Heat shock factor protein 1 (Homo sapiens) (UniProt Q00613); experiment: ATG_HSE_CIS: Attagene CIS-FACTORIAL HepG2 Assay for human Heat Shock Transcription Factor 1 (HSE) (AID 2282953); conditions: HepG2 HSE cis-reporter, Attagene RNA transcription; actives raise or lower the signal
Sequence of Heat shock factor protein 1 (Homo sapiens) (Q00613 whole entry, looked up, the tested form may be a part): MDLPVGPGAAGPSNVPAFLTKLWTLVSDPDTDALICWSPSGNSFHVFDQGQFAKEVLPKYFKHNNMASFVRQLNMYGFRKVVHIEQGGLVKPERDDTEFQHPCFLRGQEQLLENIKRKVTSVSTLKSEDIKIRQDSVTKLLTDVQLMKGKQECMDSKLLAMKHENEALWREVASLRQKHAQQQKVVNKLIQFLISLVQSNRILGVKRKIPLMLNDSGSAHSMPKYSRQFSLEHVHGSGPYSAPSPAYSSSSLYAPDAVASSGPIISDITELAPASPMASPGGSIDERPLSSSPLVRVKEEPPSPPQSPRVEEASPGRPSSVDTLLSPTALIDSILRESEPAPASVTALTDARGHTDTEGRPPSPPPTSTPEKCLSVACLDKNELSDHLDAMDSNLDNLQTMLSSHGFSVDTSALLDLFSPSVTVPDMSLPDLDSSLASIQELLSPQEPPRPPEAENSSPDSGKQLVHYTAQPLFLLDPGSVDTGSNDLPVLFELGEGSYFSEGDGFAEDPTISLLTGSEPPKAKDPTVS
Procedure, shortened: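 Read-out: fluorescence of reporter-specific RT-PCR fragments separated by capillary electrophoresis. HepG2 carrying transfected cis-element reporter units; 24 h dosing; activity fitted in both directions relative to DMSO baseline.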

[12] = ATG_MRE_CIS: Attagene CIS-FACTORIAL HepG2 Assay for human Metal Responsive Element (MRE) (AID 2282954); conditions: HepG2 MRE cis-reporter transcription, Attagene multiplex; actives raise or lower the signal
Procedure, shortened: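 Transient MRTU transfection of HepG2 (FuGene 6); 24 h dosing; total RNA → oligo(dT) RT, PCR, 6-FAM primer extension, HpaI cut, CE. Bidirectional fit vs DMSO.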

[13] = ATG_PBREM_CIS: Attagene CIS-FACTORIAL HepG2 Assay for human Phenobarbital-responsive Enhancer Module (PBREM) (AID 2282955); conditions: HepG2 PBREM cis-reporter, Attagene multiplexed transcription; actives raise or lower the signal
Procedure, shortened: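 Endogenous transcription factors in human liver HepG2 cells drive a PBREM cis-element reporter, whose transcript level after 24 h treatment is quantified by RT-PCR with capillary electrophoresis; activity fitted in both directions against DMSO.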

[14] = molecular target: Paired box protein Pax-6 (Homo sapiens) (UniProt P26367); experiment: ATG_Pax6_CIS: Attagene CIS-FACTORIAL HepG2 Assay for human Paired Box 6 (PAX6) (AID 2282956); conditions: HepG2 CIS-FACTORIAL PAX6 reporter transcription, RNA readout; actives raise or lower the signal
Sequence of Paired box protein Pax-6 (Homo sapiens) (P26367 whole entry, looked up): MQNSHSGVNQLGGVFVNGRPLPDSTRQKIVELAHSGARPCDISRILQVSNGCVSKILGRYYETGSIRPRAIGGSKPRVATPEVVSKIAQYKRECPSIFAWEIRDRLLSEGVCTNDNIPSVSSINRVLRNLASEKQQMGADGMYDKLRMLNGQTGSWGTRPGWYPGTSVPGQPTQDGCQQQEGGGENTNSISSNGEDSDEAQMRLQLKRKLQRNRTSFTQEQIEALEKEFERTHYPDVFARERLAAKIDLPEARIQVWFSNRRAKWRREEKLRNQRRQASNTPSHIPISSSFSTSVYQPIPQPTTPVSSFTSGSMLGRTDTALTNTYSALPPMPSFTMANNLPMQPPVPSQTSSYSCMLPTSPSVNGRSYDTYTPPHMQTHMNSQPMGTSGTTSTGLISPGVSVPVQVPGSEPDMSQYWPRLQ
Procedure, shortened: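 After twenty-four hours of chemical exposure, transfected HepG2 cells are harvested for RNA. Cis-promoter reporter transcripts are amplified, fluorescently labelled and sized by capillary electrophoresis, with gain and loss of signal scored against DMSO.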

[15] = ATG_PXRE_CIS: Attagene CIS-FACTORIAL HepG2 Assay for human Pregnane X Receptor Element (PXRE) (AID 2282957); conditions: HepG2 Attagene CIS-FACTORIAL PXRE reporter, mRNA; actives raise or lower the signal
Procedure, shortened: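 Multiplexed cis-reporter assay in transiently transfected human HepG2 cells; 24 h chemical exposure. Reporter transcripts quantified by RT-PCR with fluorescent labeling and capillary electrophoresis.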

[16] = ATG_RORE_CIS: Attagene CIS-FACTORIAL HepG2 Assay for human RAR-related Orphan Receptor Element (RORE) (AID 2282959); conditions: HepG2 Attagene cis-factorial RORE reporter, mRNA; actives raise or lower the signal
Procedure, shortened: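 Transient MRTU transfection of human HepG2 liver cells (FuGene 6); 24 h compound exposure; TriZol RNA, oligo(dT) RT, PCR, FAM labeling, HpaI cut, CE fragment analysis. DMSO = negative control/baseline.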

[17] = ATG_GRE_CIS: Attagene CIS-FACTORIAL HepG2 Assay for human Glucocorticoid Response Elements (GRE) (AID 2282947); conditions: HepG2 GRE cis-reporter, Attagene multiplex mRNA; actives raise or lower the signal
Procedure, shortened: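 Transient MRTU transfection of human HepG2 liver cells; cis-regulated reporters report endogenous factors. 24 h dosing → RNA isolation → RT-PCR → 6-FAM primer extension → HpaI cut → CE fragment analysis. Bidirectional fit, DMSO negative control.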

[18] = ATG_M_06_CIS: Attagene CIS-FACTORIAL HepG2 Assay for M06 Transcription Factor (Internal Marker) (AID 2282950); conditions: HepG2 Attagene CIS-FACTORIAL M06 internal marker reporter; actives raise or lower the signal
Procedure, shortened: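 Terse: HepG2, transient MRTU transfection (FuGene 6), 24 h dosing; total RNA, oligo(dT) RT, PCR, FAM label, HpaI cut, capillary electrophoresis; bidirectional fit vs DMSO baseline; background-control endpoint.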

[19] = ATG_PPRE_CIS: Attagene CIS-FACTORIAL HepG2 Assay for human Peroxisome Proliferator-activated Response Element (PPRE) (AID 2282958); conditions: HepG2 PPRE cis-element reporter, Attagene transcription factor profiling; actives raise or lower the signal
Procedure, shortened: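 HepG2, transient MRTU transfection (cis promoter elements, endogenous TFs). 24 h dosing. RNA → oligo(dT) RT → PCR → 6-FAM primer extension → HpaI digest → CE. Bidirectional fit vs DMSO.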

[20] = molecular target: Bile acid receptor (Homo sapiens) (UniProt Q96RI1); experiment: ATG_IR1_CIS: Attagene CIS-FACTORIAL HepG2 Assay for human Nuclear Receptor Subfamily 1 Group H Member 4 (NR1H4), IR1 submotif (AID 2282946); conditions: IR1 reporter transcription, actives raise or lower the signal
Sequence of Bile acid receptor (Homo sapiens) (Q96RI1 whole entry, looked up, the tested form may be a part): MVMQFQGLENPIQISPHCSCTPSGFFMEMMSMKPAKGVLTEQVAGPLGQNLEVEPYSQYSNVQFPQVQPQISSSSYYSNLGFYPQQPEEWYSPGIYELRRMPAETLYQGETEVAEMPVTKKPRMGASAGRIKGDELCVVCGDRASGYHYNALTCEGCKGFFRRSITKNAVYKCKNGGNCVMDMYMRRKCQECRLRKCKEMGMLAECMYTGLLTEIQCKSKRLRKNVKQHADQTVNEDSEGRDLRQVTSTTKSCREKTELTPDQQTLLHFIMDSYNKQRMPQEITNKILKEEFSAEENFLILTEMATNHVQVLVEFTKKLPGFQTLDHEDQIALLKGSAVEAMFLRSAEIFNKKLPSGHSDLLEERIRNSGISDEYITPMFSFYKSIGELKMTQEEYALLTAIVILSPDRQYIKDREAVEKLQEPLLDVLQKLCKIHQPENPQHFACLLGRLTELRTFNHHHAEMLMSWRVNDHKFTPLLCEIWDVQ
Procedure, shortened: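 Cells (human HepG2) carry transiently transfected cis-promoter reporter transcription units. Compounds are incubated 24 h, total RNA is reverse-transcribed and amplified, and labelled fragments are resolved by capillary electrophoresis. Curves use DMSO as baseline.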

Measured: AC50

CC(C)(C)c1ccc(CCOc2ncnc3ccccc23)cc1
active: [15] 34.7 µM
not listed: [17] | [18] | [19] | [20]
inactive: all other assays above

C[C@@H]1O[C@@H](O[C@H]2C[C@@H](O)[C@]3(CO)[C@H]4[C@H](O)C[C@]5(C)[C@@H](C6=CC(=O)OC6)CC[C@]5(O)[C@@H]4CC[C@]3(O)C2)[C@H](O)[C@H](O)[C@H]1O
active: [2] 0.221 µM | [4] 0.233 µM | [5] 0.0716 µM | [17] 0.287 µM | [7] 0.279 µM | [10] 0.0716 µM | [11] 0.0716 µM | [15] 0.137 µM
not listed: [9] | [20]
inactive: all other assays above

CCCCOC(C)=O
inactive: [1] | [2] | [3] | [5] | [6] | [7] | [8] | [9] | [10] | [12] | [14] | [15] | [19] | [16]
active: [5] 154 µM

C=CC(F)(C(F)(F)F)C(F)(F)C(F)(F)F (stereo not given)
not listed: [4]
inactive: all other assays above

O=[N+]([O-])c1cccc2ccccc12
active: [15] 27.6 µM
not listed: [17] | [18] | [20]
inactive: all other assays above

Cc1ccccc1OP(=O)(Oc1ccccc1)Oc1ccccc1
active: [1] 7.35 µM | [20] 23.7 µM | [7] 7.35 µM | [12] 59.8 µM | [15] 0.236 µM
not listed: [4]
inactive: all other assays above

CC(C)N(C(=O)CCl)c1ccccc1
active: [4] 33.4 µM | [9] 8.65 µM | [11] 52.4 µM | [12] 44.6 µM | [14] 53.6 µM
not listed: [16] | [18] | [19] | [20]
inactive: all other assays above

N#Cc1ccccc1N
active: [15] 39.4 µM
not listed: [4]
inactive: all other assays above

CCCCOC(=O)COC(=O)c1ccccc1C(=O)OCCCC
active: [15] 40.9 µM | [19] 42.6 µM | [16] 53.2 µM
not listed: [4] | [20]
inactive: all other assays above

CCC[N+](CCC)(CCC)CCC
not listed: [11] | [17] | [20]
inactive: all other assays above

O=C1C=CC(=O)c2ccccc21
not listed: [15] | [18] | [20]
inactive: all other assays above

OC[C@@H](O)[C@H]1O[C@@H]2O[C@H](C(Cl)(Cl)Cl)O[C@@H]2[C@H]1O
not listed: [18] | [20]
inactive: all other assays above

CC(C)(C1CCC(O)CC1)C1CCC(O)CC1 (stereo not given)
active: [1] 20.4 µM
not listed: [15] | [17] | [19] | [20]
inactive: all other assays above
